Test results: PubChem BioAssay AID1851 (National Center for Advancing Translational Sciences (NCATS), 2009)
Out of some 16,000 compounds screened, about 5,100 (32%) were called active. Another 25% or so got no clear call; they are omitted. Calls follow the shape of the dose curve; as a rule, active = well fitted curve in the direction sought with a large enough effect; inconclusive = small, poorly fitted or top-dose-only effect, or effect the other way; inactive = no such curve, though single readings can be large or run the other way. Some of the results follow.

The compounds below were run against Cytochrome P450 3A4 (Homo sapiens) (UniProt P08684) (assay: Cytochrome panel assay with activity outcomes). Conditions: recombinant CYP, pro-luciferin dealkylation, luminescence, p450-cyp3a4; series mostly up to 57.1 µM; activity, negative = inhibition: at the top concentration.
Sequence of Cytochrome P450 3A4 (Homo sapiens) (P08684 whole entry, looked up): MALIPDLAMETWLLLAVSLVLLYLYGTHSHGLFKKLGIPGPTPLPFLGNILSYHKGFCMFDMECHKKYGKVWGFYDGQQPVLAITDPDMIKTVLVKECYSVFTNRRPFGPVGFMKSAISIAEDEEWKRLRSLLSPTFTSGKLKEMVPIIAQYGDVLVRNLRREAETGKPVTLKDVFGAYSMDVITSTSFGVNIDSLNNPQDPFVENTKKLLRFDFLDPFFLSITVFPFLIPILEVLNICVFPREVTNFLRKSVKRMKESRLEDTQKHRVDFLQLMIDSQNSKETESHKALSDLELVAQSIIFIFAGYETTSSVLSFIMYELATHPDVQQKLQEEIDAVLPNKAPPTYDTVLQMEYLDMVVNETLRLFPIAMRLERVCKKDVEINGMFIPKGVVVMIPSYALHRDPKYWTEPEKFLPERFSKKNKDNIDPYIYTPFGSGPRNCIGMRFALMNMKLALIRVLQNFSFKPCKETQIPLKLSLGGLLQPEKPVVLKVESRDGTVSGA
% is scaled to controls: 0 for no effect and ±100 for the full control effect.

Structure (SMILES) | activity, negative = inhibition | AC50
COC(=O)c1cc(=O)n(C2CC2)c(=NC2CC2)s1 | -12.9% (inactive) | –
COc1ccccc1CNc1ncnc2ccc(-c3ccccc3CN(C)C)cc12 | – | 12.6 µM (active)
COc1ccccc1NS(=O)(=O)c1cccc(C(=O)OCC(=O)Nc2cc(C)on2)c1 | – | 7.08 µM (active)
CCCN(CCO)Cc1ccc(F)c(Br)c1 | -0.689% (inactive) | –
CCCC(O)(CCC)C(=O)NN1CCCCC1 | -18.6% (inactive) | –
Cc1ccc(-n2cc(C(=O)c3ccc4ccccc4c3O)cn2)cc1 | -15.6% (inactive) | –
Cc1cccc(C)c1NC(=O)N1CCC(N2CCCCC2)CC1 | -21.5% (inactive) | –
CCOC(=O)c1c(C)c(C)n2c1NC(=O)C2 | -20.8% [at 11.4 µM] (inactive) | –
Cc1cc(C)n(-c2ccc(Cl)c(C(=O)O)n2)n1 | -24.8% (inactive) | –
CN(C)C(=O)c1ccc(-c2cncnc2NC2CCNCC2)cc1 | -16% (inactive) | –
CCNc1ncc2nc(-c3ccccc3)c(=O)n(Cc3cccs3)c2n1 | – | 15.8 µM (active)
COc1cc(N=C(N)N=C(N)N)c2ncccc2c1 | -8.88% [at 11.4 µM] (inactive) | –
Cc1cc(OC(=O)c2ccccc2Cl)cc(=O)n1C | -11% (inactive) | –
O=C(NCc1ccccc1)C(c1ccncc1)N(C(=O)c1csnn1)C1CC1 (stereo not given) | – | 2.82 µM (active)
C[N+](C)(C)CCN(Cc1ccc(Cl)cc1)c1ccccn1 | 15.1% (inactive) | –
O=C(CCCCCn1c(=S)[nH]c2cc3c(cc2c1=O)OCO3)N1CCN(C2CCCCC2)CC1 | – | 1.12 µM (active)
O=C(c1ccccc1)c1ccc2nc(-c3ccc(NC(=O)c4ccccc4F)cc3)[nH]c2c1 | -8.39% (inactive) | –
Cc1cc(C)nc(Nc2n[nH]c(-c3cccc4ccccc34)n2)n1 | – | 14.1 µM (active)
COc1cccc(CNc2ccc3nc(-c4ccc(N)cc4)c(OC)n3n2)c1 | – | 5.01 µM (active)
CCNC(=O)COC(=O)c1cc(=O)[nH]c2ccccc12 | 15.8% (inactive) | –
COCCCn1c(=S)[nH]c2ncccc2c1=O | -24.6% (inactive) | –
COc1ccc(NC(=O)CC#N)cc1OC | -17.8% (inactive) | –

Structure (SMILES) | activity, negative = inhibition | AC50
CC(C)N(Cc1ccccc1)S(=O)(=O)c1n[nH]c(C(C)(C)C)n1 | -24.5% [at 11.4 µM] (inactive) | –
Clc1ccc(Cl)c(SCCCN2CCNCC2)c1 | -17% [at 11.4 µM] (inactive) | –
FC(F)(F)c1ccccc1-c1cncnc1NCc1cccnc1 | – | 0.631 µM (active)
CCOc1ccc(OCc2ccc(C(=O)NCc3cccnc3)o2)cc1 | – | 2.82 µM (active)
CCNc1ncc2nc(C)c(=O)n(C3CC3)c2n1 | -24.2% (inactive) | –
CCC(=S)/C=C1\Sc2ccc3ccccc3c2N1CCCS(=O)(=O)O | -15.7% (inactive) | –
O=C(O)c1cc(-c2ccc(-c3ccc(-c4cc(C(=O)O)c5cc(Cl)ccc5n4)cc3)cc2)nc2ccc(Cl)cc12 | 24.9% [at 11.4 µM] (inactive) | –
CC(=O)N/N=C/c1cc([N+](=O)[O-])ccc1OCCOc1ccccc1 | 3.61% (inactive) | –
CC(C)c1cc(C(F)(F)F)nc(NNc2nc(C(C)C)cc(C(F)(F)F)n2)n1 | – | 3.16 µM (active)
Cn1cc(-c2nc3cnc(Oc4ccccc4)nc3n(C)c2=O)c2ccccc21 | – | inactive
COc1cccc(Cn2c(=O)c(-c3ccccc3)nc3cnc(OC)nc32)c1 | – | 7.94 µM (active)
C=CCSc1nc(C)cc(/C=C\c2ccccc2)c1C#N | – | 4.47 µM (active)
O=C(NCCCN1CCN(c2ccccc2F)CC1)C1CCC(=O)N1C1CCCCC1 (stereo not given) | -23% (inactive) | –
O=C(Nc1ccccc1)N1CCC2(CC1)CCN(C(=O)c1csnn1)CC2 | -6.26% (inactive) | –
O=C(N/N=C/C1CCCCC1)c1ccccn1 | -7.05% [at 11.4 µM] (inactive) | –
O=C1CCCC2=C1C(c1ccc(OS(=O)(=O)c3ccc(Cl)cc3)cc1)C1=C(CCCC1=O)O2 | – | 2.24 µM (active)
O=[N+]([O-])c1ccccc1N/N=C/c1c[nH]c2ccccc12 | – | 25.1 µM (active)
C[C@H]1[C@H](C)OC(=O)C[C@H](O)C[C@H](O)C[C@H](O)CC[C@H](O)[C@H](O)CC(=O)C[C@H](O)[C@H](C(=O)O)[C@H](O)C[C@H](O[C@@H]2O[C@@H](C)[C@H](O)[C@@H](N)[C@@H]2O)C=CC=CC=CC=CCCC=CC=C[C@@](C)(O)[C@H]1O | 7.28% [at 11.4 µM] (inactive) | –
CCC/C=C(\CCC)C(NS(=O)(=O)c1ccc(Cl)cc1)c1ccc(C(=O)OC)cc1 (stereo not given) | – | 3.98 µM (active)
O=S(=O)(Nc1ccc2c(c1)OCCO2)c1cccc2cccnc12 | – | 15.8 µM (active)
O=C(O)Cc1ccc(NC(=O)C2CCCCC2C(=O)O)cc1 (stereo not given) | -1.35% (inactive) | –
CC1(C)CC(=O)c2cn3ncnc3nc2C1 | -2.27% (inactive) | –

Structure (SMILES) | activity, negative = inhibition | AC50
COC(=O)N1CCC2(CCN(Cc3cc(C(F)(F)F)cc(C(F)(F)F)c3)CC2)CC1 | -24.3% (inactive) | –
CCOc1ccc2[nH]c(=O)c(CN(CCc3ccccc3)C(=O)N3CCOCC3)cc2c1 | – | 7.94 µM (active)
CC(=O)c1c(C)[nH]c(C(=O)COc2ccc(C#N)cc2)c1C | – | 3.16 µM (active)
COc1ccccc1-c1cncnc1NCc1cccs1 | – | 0.398 µM (active)
COc1cccc(-c2ccc3ncnc(Nc4ccccc4)c3c2)c1 | – | 10 µM (active)
Cn1c(CC(=O)Nc2ccc(Cl)c(Cl)c2)nnc1SCC(=O)N1CCN(c2ccccc2)CC1 | – | 1.58 µM (active)
CCOC(=O)CN(c1ccccn1)S(=O)(=O)c1ccccc1 | -29.6% (inactive) | –
CCCS(=O)(=O)N1CCCC(C(=O)NCCN2CCC(Cc3ccccc3)CC2)C1 (stereo not given) | -15.8% (inactive) | –
CCC/C=C(\CCC)C(NC(=O)c1ccccc1)c1ccccc1 (stereo not given) | – | 10 µM (active)
CCC(=O)N1CCn2c1nc1ccccc12 | -0.0339% (inactive) | –
CC(C)(C)c1ccc(C(=O)NCc2ccc(Cl)cc2)cc1 | -23.4% (inactive) | –
Cc1cc(N)c2cc(NC(=O)Nc3ccc4nc(C)cc(N)c4c3)ccc2n1 | -7.21% [at 11.4 µM] (inactive) | –
O=C(CSc1nc2ccccc2[nH]1)Nc1c(F)cccc1F | – | 14.1 µM (active)
CC(C)NC[C@H](O)COc1cccc2ccccc12 | 3.12% (inactive) | –
CNc1ncnc2c1ncn2[C@@H]1O[C@H](CO)[C@@H](O)[C@@H]1O | 10% [at 25.6 µM] (inactive) | –
COc1cccc([C@H]2Oc3ccc(OC)cc3/C(=N\OC[C@@H](O)[C@@H]3O[C@@H]4OC(C)(C)O[C@@H]4[C@H]3O)[C@@H]2O)c1 | – | 3.98 µM (active)
Cn1c(=O)n(CC#N)c2ccccc21 | -1.21% [at 2.29 µM] (inactive) | –
COCCn1c(=O)c(CCc2ccccc2)nc2cncnc21 | – | 7.94 µM (active)
CC(C)CN1CCC2(CC1)CCN(C(=O)c1cc(C(F)(F)F)cc(C(F)(F)F)c1)CC2 | 24.6% (inactive) | –
Cc1cc(C)n(C(=O)c2cc3ccccc3c(=O)o2)n1 | 3.16% (inactive) | –
CNc1nc(C)cc(C)c1S(=O)(=O)c1ccc(Cl)cc1 | – | 4.47 µM (active)
